The source of these data is the supplement of paper PMC10681739.

For this assay, the target named is T1, ETS1 (UniProt P14921).
T1 sequence: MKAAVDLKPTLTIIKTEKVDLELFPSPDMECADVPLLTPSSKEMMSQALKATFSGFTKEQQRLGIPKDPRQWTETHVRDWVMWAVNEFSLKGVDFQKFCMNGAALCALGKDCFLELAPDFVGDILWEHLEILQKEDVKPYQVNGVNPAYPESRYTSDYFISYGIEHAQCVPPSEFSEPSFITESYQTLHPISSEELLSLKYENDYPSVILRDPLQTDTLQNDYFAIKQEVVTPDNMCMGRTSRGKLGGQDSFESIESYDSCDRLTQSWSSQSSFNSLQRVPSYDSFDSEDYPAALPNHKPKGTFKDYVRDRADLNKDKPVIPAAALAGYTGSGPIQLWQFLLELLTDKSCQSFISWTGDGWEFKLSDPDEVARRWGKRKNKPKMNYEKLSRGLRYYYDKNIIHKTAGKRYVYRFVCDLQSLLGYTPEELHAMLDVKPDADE
Kind of assay: TF binding intensity (PBM fluorescence), negative control probe (arbitrary fluorescence units); higher = stronger binding. On the procedure: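 gcPBM negative-control 36-bp genomic probes lacking TF binding sites. Each was incubated with recombinant human ETS1 or RUNX1 alone and detected by antibody fluorescence. Values are medians over replicate spots (4 spots for the ETS1-RUNX1 arrays, 3 for the ETS1-ETS1 array). The probes sit in constant array flanks that are not printed.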
“CCCTAAGCGCCTGCGCACATTTGCGCATCGCTCTGC (protein concentration 10 nM)” showed a TF binding intensity of 109.

“TGACCGGCGCCGACCCGGGGCGCCGAGAGGCCCACC (protein concentration 10 nM)”: the TF binding intensity was determined as 115.

“AACAGCCCCCTGAACTGCAGGGTGTGACTGTTAGCC (protein concentration 10 nM)” gave a TF binding intensity of 140.

Take “ACACATCAAAATGTCTGTGGTTTTTATGAAAAATAG (protein concentration 1 nM)”: the TF binding intensity was determined as 510.

“ATTCCAATCCTATGTGCTTTAAAGCTTCTAGACATT (protein concentration 10 nM)” returned a TF binding intensity of 119.

In turn, “AGTTTTTTGTTTTGAGCCGCAGTCTCGCTCTGTCGC (protein concentration 1 nM)” came in with a TF binding intensity of 351.

Turning to “TTATAATACATGTGCAGTATATTTTCTTGAAACTTC (protein concentration 10 nM)”, the TF binding intensity turned out to be 110.

As for “TCCTCTGGTCTCTAAACCACAGCCTCCACCAGCAAC (protein concentration 1 nM)”, the TF binding intensity is 442.

“TCCTCAGGGACGTGTGAGAACCTGGCTAGGCAAGAG (protein concentration 10 nM)” gave a TF binding intensity of 135.

“GAAATCACGGGACCCCGAGCGGTTGGAGATCTGCCA (protein concentration 10 nM)” displayed a TF binding intensity of 91.7.

“CAGGCTGTGGTTTCCATCATGAACACGTGATCCAGC (protein concentration 10 nM)” displayed a TF binding intensity of 127.

“GGTATCGAGCTCGGGGGACTGGGCTGCGGGGGACGT (protein concentration 10 nM)” displayed a TF binding intensity of 264.

In the case of “CTTATTATTAATGGTCATTAGCCACAGTCACCACCA (protein concentration 10 nM)”, the TF binding intensity came to 137.

For “ATGGCCAGTTCACAGTGAGCCAAAGTCCTCCTCACA (protein concentration 10 nM)”, the TF binding intensity is 94.5.

Take “CATATAACTGGTAGAACATCAGGTGTGGGTGGATCA (protein concentration 10 nM)”: the TF binding intensity worked out at 111.

“GTTAGAATGCAACCTTTTGACTTATATCTTTTCCCC (protein concentration 10 nM)”: the TF binding intensity was 140.

In turn, “CTGGGCCATTAACCTCAGCAGAAAAATGCTTTTTGC (protein concentration 10 nM)” had a TF binding intensity of 97.6.

In turn, “CAGAAGTTATAATAATTAATGATATCATTCAGTGTG (protein concentration 10 nM)” gave a TF binding intensity of 118.

Consider “GTATTTTGGGCGATAACACTTTCTCTACTTCTAAAA (protein concentration 10 nM)”, for which the TF binding intensity was 116.

The sequence “TCGAGTGGTGAGAAGGAGAAGGAGCGGCTGGGAGGC (protein concentration 10 nM)” gave a TF binding intensity of 137.

In turn, “TAGAAACCGTGTTTTAAATTTAACACTGGTAAGATG (protein concentration 10 nM)” had a TF binding intensity of 113.

Sequence “AGTCTAGTTTTGCTCTTTAAAATCACCATCTGTATC (protein concentration 10 nM)” returned a TF binding intensity of 138.

“ATATATAGTAACCACATGATTAATAATAATAATGCA (protein concentration 10 nM)”: the TF binding intensity was 119.

Take “CAACCTAACTATAATGCAAATAGGGATTCTTTTTCT (protein concentration 10 nM)”: the TF binding intensity worked out at 88.5.

“CACAGGTTCTTCTTCAAGGGCAGGGCACTGCACCTT (protein concentration 10 nM)” yielded a TF binding intensity of 110.

Regarding “CCTCGGGGGCCAATGTGTGCCTGTGGTGTGCGATTC (protein concentration 10 nM)”, the TF binding intensity is 121.

The sequence “AGGTGATATCTATCCCTTTCATTTCTTCTGAACAGG (protein concentration 10 nM)” showed a TF binding intensity of 114.
